In PubChem BioAssay (NCATS) one finds activity change % (negative = inhibition) data, which are given here for 40 compounds.

Inconclusive results are not listed. A number with no mark means an inactive call. The call rests on the fitted dose curve; in most records, active means well fitted inhibition curve with a large enough effect in the signal ratio, with a control signal flat (not every such curve was filed as active); inconclusive means small, poorly fitted or top-dose-only effect, or effect the other way, or a change in a side signal; inactive means flat fitted curve, though single readings scatter; the % refers to the signal ratio.
On the % scale 0 is the no-effect control and ±100 the full control effect.

This experiment deals with Thyroid hormone receptor beta (Homo sapiens) (UniProt P10828). Nature of the experiment: qHTS assay for small molecule antagonists of thyroid hormone receptor beta signaling (AID 588547).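 Further: cells stimulated with 0.4 nM T3 agonist during compound exposure; series mostly up to about 77 µM.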 The settings on record: TR-UAS-bla HEK293, beta-lactamase ratio, antagonist mode, 18 h. From the text: NIH Chemical Genomics Center [NCGC] U.S. Environmental Protection Agency [EPA] National Institutes of Environmental Health Sciences [NIEHS] National Toxicology Program [NTP] NCGC Assay Overview Thyroid hormone receptor (TR) belongs to nuclear hormone receptor superfamily. There are two subtypes for TR: TR-alpha and TR-beta. TR-beta plays a major role in regulating plasma cholesterol levels and it mediates the biological activities of thyroid hormone. Screening environmental chemicals on TR-beta signaling will provide important information for the mechanism of compound action.
Chain of Thyroid hormone receptor beta (Homo sapiens) (P10828 whole entry, looked up): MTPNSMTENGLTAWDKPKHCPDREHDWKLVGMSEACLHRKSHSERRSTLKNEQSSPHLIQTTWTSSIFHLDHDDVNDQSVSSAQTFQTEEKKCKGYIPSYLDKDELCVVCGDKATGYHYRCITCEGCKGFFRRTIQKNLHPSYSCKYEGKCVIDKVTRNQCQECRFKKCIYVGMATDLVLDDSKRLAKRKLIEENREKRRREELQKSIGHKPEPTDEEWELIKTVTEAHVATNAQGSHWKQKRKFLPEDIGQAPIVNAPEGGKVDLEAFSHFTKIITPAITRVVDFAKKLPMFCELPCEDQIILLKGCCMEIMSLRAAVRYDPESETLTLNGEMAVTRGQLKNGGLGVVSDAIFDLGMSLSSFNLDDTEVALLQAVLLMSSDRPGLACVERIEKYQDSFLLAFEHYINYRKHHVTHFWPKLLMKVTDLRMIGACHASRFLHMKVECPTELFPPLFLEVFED
NCGC Assay Protocol Summary Using a beta-lactamase reporter-gene under control of the TR response element, a cell-based assay [GeneBLAzer TR-UAS-bla-GripTite assay developed by Invitrogen] was used to measure TR-beta signaling in antagonist mode. TR-UAS-bla-GripTite HEK 293 cells were used with assay medium containing 2% charcoal/dextran FBS, 0.1 mM NEAA and 1 mM sodium pyruvate. The assay was performed in clear bottom black Greiner 1536-well plates. Library compounds were measured for their ability to inhibit the reporter gene activity. Compounds were screened in a titration series in 1536-well format. The fluorescence intensity (405 nm excitation, 460/530 nm emission) was measured using an EnVision plate reader. […] Concentration-response titration points for each compound were fitted to the Hill equation yielding concentrations of half-maximal inhibition (IC50) and maximal response (efficacy) values. qHTS protocol for TR-beta beta-lactamase assay in antagonist mode [Step] [Parameter] [Value] [Description] 1. Reagent; 5 uL; 2500 cells/well 2. Incubation; 37 C for 4 hrs 3. Compounds; 23 nL; 0.59 nM to 92 uM 4. Controls (DMSO); 23 nL 5. Agonist (Stimulator); 1uL; T3 at 0.4nM (final) concentrations 6. Incubation; 37 C for 18 hrs 7. Detection reagent; 1 uL of CCF4-dye 8. Incubation; RT for 2 hrs 9. Detection; Fluorescence; Envision plate reader
For the compound `CC(COc1ccc(C(C)(C)C)cc1)OS(=O)OCCCl` (stereo not given), the activity change % (negative = inhibition) was -14.9%.

Turning to `O=C1CCCCCCCCCCC1`, the activity change % (negative = inhibition) was 4.81%.

`C[Si]1(C)O[Si](C)(C)O[Si](C)(C)O[Si](C)(C)O1`: the activity change % (negative = inhibition) was 11%.

Consider `CCCCCCCCCCCCCCO`, for which the activity change % (negative = inhibition) is 8.79%.

As for `CCCCOCCOCCOC(=O)CCCCC(=O)OCCOCCOCCCC`, the activity change % (negative = inhibition) is -12.6%.

`c1ccc2cc3ccccc3cc2c1`: the activity change % (negative = inhibition) was -13.8%.

Take `C[C@]12CCC(=O)C=C1CC[C@@H]1[C@@H]2[C@@H](O)C[C@]2(C=O)[C@@H](C(=O)CO)CC[C@@H]12`: the activity change % (negative = inhibition) is 7.91%.

Take `CO[Si](CCCNCCN)(OC)OC`: the activity change % (negative = inhibition) is 7.69%.

With `CC(=O)N(CCN(C(C)=O)C(C)=O)C(C)=O`, the activity change % (negative = inhibition) is -8.71%.

In the case of `O=C(O)c1cc2ccccc2cc1O`, the activity change % (negative = inhibition) was -1.94%.

Consider `CCCCCCCCCCCC(=O)N(C)CC(=O)O`, for which the activity change % (negative = inhibition) is 5.42%.

`Nc1ccc(N)c2c1C(=O)c1c(N)ccc(N)c1C2=O`: the activity change % (negative = inhibition) is 20.4%.

As to `CCOCCOCCOCC`, the activity change % (negative = inhibition) is -11.8%.

As to `OCc1cccc(Oc2ccccc2)c1`, the activity change % (negative = inhibition) was 9.19%.

On to `CCCCCCC(O)CCCCCCCCCCC(=O)O` (stereo not given), for which the activity change % (negative = inhibition) is -5.14%.

As for `CC(C)O.CC(C)O.CC(C)O.CC(C)O.[Ti]`, the activity change % (negative = inhibition) is -6.47%.

For `Clc1nc(Cl)c(Cl)c(Cl)c1Cl`, the activity change % (negative = inhibition) is -13.1%.

On to `CCCCCCCCCCCCN`, for which the activity change % (negative = inhibition) was -7.43%.

Regarding `Cc1ccc(S(=O)(=O)N=C=O)cc1`, the activity change % (negative = inhibition) was 8.97%.

Take `COC(=O)c1c(Cl)nn(C)c1S(=O)(=O)NC(=O)Nc1nc(OC)cc(OC)n1`: the activity change % (negative = inhibition) is -5.79%.

As to `CCCCCCOCCOCCO`, the activity change % (negative = inhibition) was -6.1%.

Turning to `CCCCCCCC[Si](Cl)(Cl)Cl`, the activity change % (negative = inhibition) is -0.14%.

Consider `C/C=C/C=C/CCCCCCCO`, for which the activity change % (negative = inhibition) is -0.935%.

Take `CCCCOCCOCCOCCO`: the activity change % (negative = inhibition) was -0.828%.

With `c1ccc2c(c1)ccc1c3ccccc3ccc21`, the activity change % (negative = inhibition) was 1.89%.

`OCCOCCOCCOCCOCCO`: the activity change % (negative = inhibition) was -16.4%.

For `CCOc1ccc(NC(=O)OC(C)C)cc1OCC`, the activity change % (negative = inhibition) is -11%.

Consider `CCCCCCCCCCCO`, for which the activity change % (negative = inhibition) was 9.58%.

For the compound `C=CC(=O)OCCOc1ccccc1`, the activity change % (negative = inhibition) is -3.52%.

Take `CCOC(=O)c1ccccc1C`: the activity change % (negative = inhibition) was -2.99%.

Consider `CCCCN(CCCC)CCCC`, for which the activity change % (negative = inhibition) was -2.52%.

On to `Cc1ccc(Cl)cc1Cl`, for which the activity change % (negative = inhibition) is -1.13%.

As for `NCCCCCCCCCCCC(=O)O`, the activity change % (negative = inhibition) was 11.2%.

On to `CC(C)(C)c1cccc(C(C)(C)C)c1O`, for which the activity change % (negative = inhibition) is 16.3%.

For `CC1(C)C(=O)N(Cl)C(=O)N1Cl`, the activity change % (negative = inhibition) is -0.904%.

On to `CCCCC(CC)COP(=O)(O)OCC(CC)CCCC` (stereo not given), for which the activity change % (negative = inhibition) was -4.02%.

On to `Cc1ccc(C(=O)c2ccccc2)cc1`, for which the activity change % (negative = inhibition) was -19.1%.

On to `CCCCN(CCCC)CCCCCCN(CCCC)CCCC`, for which the activity change % (negative = inhibition) is 10%.

As for `COc1ccccc1NC(=O)CC(C)=O`, the activity change % (negative = inhibition) was -1.32%.

For the compound `C[Si](Cl)(Cl)[Si](C)(Cl)Cl`, the activity change % (negative = inhibition) was 3.73%.
